The nature of test [1]: qHTS assay to identify small molecule antagonists of the retinoid acid receptor (RAR) signaling pathway - cell viability counter screen (AID 1159551). Also: nearly all actives have a fitted effect of over 35% in size. Particulars: C3RL4 cells viability, ATP luminescence (CellTiter-Glo), 6 h; series mostly up to 92.4 µM. Put shortly:
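ATP-based viability, C3RL4 cells, 6 h at 37 C with 1 uM final retinol co-added after compound; luminescence read 30 min post CellTiter-Glo, RT.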
A general note: Quantitative high-throughput screening tests each substance at several concentrations.

Test [2] in a line: qHTS assay to identify small molecule antagonists of the retinoic acid receptor (RAR) signaling pathway (AID 1159552; also: nearly all actives have a fitted effect of over 50% in size; also: potency is read from the fitted curve at half-maximal effect). Particulars: C3RL4 RARE luciferase reporter, retinol-stimulated, 6 h; series mostly up to 92.4 µM. In short, it runs like this:
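Antagonism of retinol-induced RARE reporter activity was measured in C3RL4 cells. Exposure to compounds and 1 uM final retinol lasted 6 hr at 37 C, with luminescence as endpoint.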

A short description of test [3]: qHTS assay to identify small molecule agonists of the retinoic acid receptor (RAR) signaling pathway (AID 1159553). Also: potency is read from the fitted curve at half-maximal effect. As to conditions: C3RL4 RARE luciferase reporter, agonist, 6 h; activation: at 73.3 µM (top of the series) unless noted. In short, it runs like this:
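Quantitative high-throughput format: the Tox21 10K library was tested on C3RL4 RARE-luciferase cells for 6 hr at 37 C and 5% CO2, with luminescence measured after a 30 min room-temperature reagent step.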

A short description of test [4]: qHTS assay to identify small molecule agonists of the RXR signaling pathway - cell viability counter screen (AID 1159529). Also: nearly all actives have a fitted effect of over 50% in size. Also: potency is read from the fitted curve at half-maximal effect. As to conditions: RXR-alpha-bla HEK293T viability, CellTiter-Glo, 16 h; series mostly up to 76.8 µM. In short, it runs like this: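 Counter screen: CellTiter-Glo luminescence. Cells: RXR-alpha-UAS-bla HEK 293T. Medium: 2% charcoal-stripped FBS. Treatment: 16 h, 37 C. Reagent incubation: 30 min, RT.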

Test [5] addresses Retinoic acid receptor RXR-alpha (Homo sapiens) (UniProt P19793). In words: qHTS assay to identify small molecule agonists of the RXR signaling pathway (AID 1159527; calls by dose curve; also: nearly all actives have a fitted effect of over 35% in size). As to conditions: HEK293T RXRa-UAS-bla, beta-lactamase ratio, 16 h; series mostly up to 76.8 µM. In short, it runs like this:
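Compounds in DMSO were added to RXR-alpha-UAS-bla HEK 293T cells kept in 2% charcoal-stripped serum, and incubated 16 hr at 37 C with 5% CO2. Reporter signal came from a 2 hr B/G FRET substrate step.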

Test [6] is described as follows: qHTS assay to identify small molecule antagonists of the estrogen related receptor (ERR) signaling pathway (AID 1224819; also: potency is read from the fitted curve at half-maximal effect; nearly all actives have a fitted effect of over 50% in size). As to conditions: ERR reporter cell line, luciferase inhibition; series mostly up to 92.2 µM. Put shortly:
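ERR reporter cell line (NTP) plated at 2,000 cells/well, settled 6 h at 37C/5% CO2, then exposed to LOPAC compounds for 18 h at 37C. One-Glo luciferase luminescence read after 30 min at room temperature.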

Test [7] is described as follows: qHTS assay to identify small molecule agonists of the estrogen related receptor (ERR) signaling pathway (AID 1224820). Particulars: ERR reporter cell line, luciferase agonist mode; series mostly up to 92.2 µM. In short, it runs like this:
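Following a 6 h settling period, 2,000 ERR cells per well receive DMSO-dissolved compounds by pin tool and incubate 18 h at 37 C; agonist activity is scored from One-Glo luminescence read 30 min post-addition.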

Test [8] deals with estrogen-related receptor alpha (ERRalpha) with PGC-1alpha coactivator, human. In words: qHTS assay to identify small molecule antagonists of the estrogen related receptor signaling pathway with the pleiotropic PPARgamma coactivator (PGC) (AID 1224821; calls by dose curve; also: potency is read from the fitted curve at half-maximal effect; nearly all actives have a fitted effect of over 50% in size). As to conditions: ERR/PGC reporter cell line, luciferase, antagonist mode; series mostly up to 92.2 µM. Put shortly: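 Screening used NTP's PGC/ERR cells, dosed via pin tool with compound in DMSO alongside positive and negative controls. After 18 h at 37 C, One-Glo reagent sat 30 min at room temperature before luminescence detection.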

Where “and” joins values, the source holds several entries; their conditions need not be identical. Identical values can stand only once. Results filed as inconclusive are left out. More than one record can exist for a structure, and the calls need not agree. Calls of active or inactive are those of the source. Unless noted, calls follow the shape of the dose curve; as a rule, active = well fitted curve in the direction sought with a large enough effect in the repeat runs; inconclusive = weak or mixed curves; inactive = no such curve, though single readings can be large; an effect the other way counts as inactive or inconclusive.

Retinoic acid receptor RXR-alpha (Homo sapiens), sequence (P19793 whole entry, looked up): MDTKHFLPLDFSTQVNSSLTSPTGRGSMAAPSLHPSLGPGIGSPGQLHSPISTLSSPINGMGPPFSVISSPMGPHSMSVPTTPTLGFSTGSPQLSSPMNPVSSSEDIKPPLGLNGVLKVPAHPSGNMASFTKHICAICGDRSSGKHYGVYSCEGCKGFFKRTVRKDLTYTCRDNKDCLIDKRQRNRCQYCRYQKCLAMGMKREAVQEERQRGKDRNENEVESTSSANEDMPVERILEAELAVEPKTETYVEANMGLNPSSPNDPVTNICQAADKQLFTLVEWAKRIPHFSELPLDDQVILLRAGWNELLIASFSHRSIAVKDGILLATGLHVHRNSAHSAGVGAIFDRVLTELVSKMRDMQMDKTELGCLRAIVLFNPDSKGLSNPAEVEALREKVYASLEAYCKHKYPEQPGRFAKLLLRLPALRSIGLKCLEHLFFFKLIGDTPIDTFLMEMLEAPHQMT

Regarding `Cc1c(COC(=O)[C@@H]2[C@H](/C=C(\Cl)C(F)(F)F)C2(C)C)cccc1-c1ccccc1`, the Potency result in test [1], in test [2] and in test [3] was “inactive” throughout.

Consider `CCOCN(C(=O)CCl)c1c(C)cccc1CC`, for which the Potency entry in test [4], in test [1] and in test [3] was “inactive” throughout.

Take `O=[N+]([O-])c1cccc2ccccc12`: the Potency result in test [5], in test [1], in test [2] and in test [3] was “inactive” each time.

In the case of `C=C(C)[C@H]1Cc2c(ccc3c2O[C@@H]2COc4cc(OC)c(OC)cc4[C@@H]2C3=O)O1`, the Potency result in test [3] and in test [7] was “inactive” each time. Further, the Potency was 0.081 µM (active) in test [6] and 0.0361 µM (active) in test [8].

Regarding `c1cc(OCC2CO2)ccc1Cc1ccc(OCC2CO2)cc1` (centres undefined), the Potency entry in test [1], in test [2] and in test [3] was “inactive” in each case.

`CC(C)Oc1cc(-n2nc(C(C)(C)C)oc2=O)c(Cl)cc1Cl`: the Potency entry in test [1] and in test [3] was “inactive” throughout.

Consider `CCc1cccc(CC)c1N(COC)C(=O)CCl`, for which the Potency entry in test [4] and in test [1] was “inactive” each time.

Regarding `Nc1ccc(-c2ccc(N)c(N)c2)cc1N`, the Potency result in test [1] and in test [2] was “inactive” throughout. The Potency in test [3] is 10.8 µM (active) and 8.63 µM (active).

For the compound `NNC(=S)NN`, in test [1], the Potency entry was “inactive”.

Consider `CCCCCCCCC(=O)NCc1ccc(O)c(OC)c1`, for which the Potency entry in test [4], in test [1] and in test [2] was “inactive” each time.

For `CCOC(=S)S`, the Potency in test [4] is 23.3 µM (active). The Potency entry in test [2] was “inactive”.

Take `C#C[C@]1(O)CC[C@H]2[C@@H]3CCC4=CC(=O)CC[C@]4(C)[C@H]3CC[C@@]21C`: the Potency result in test [1], in test [2] and in test [3] was “inactive” each time.

Take `Cc1ccc(OP(=O)(Oc2ccc(C)cc2)Oc2ccc(C)cc2)cc1`: the Potency entry in test [1], in test [2] and in test [3] was “inactive” in each case.

As to `Cc1cccc(N)c1N`, the Potency result in test [4], in test [1] and in test [2] was “inactive” throughout. The Potency in test [3] was 1.05 µM (active) and 2.43 µM (active).

Consider `Nc1ccc(-c2ccccc2)cc1`, for which the Potency entry in test [4] and in test [1] was “inactive” each time. In addition, the Potency in test [2] is 62.8 µM (active) and inactive; in test [3], 35.3 µM (active) and 9.69 µM (active).

For the origin of these results see PubChem BioAssay (Tox21).
